From PubChem BioAssay
PMP22 txn = Cell-based coincidence reporter assay to measure PMP22 gene transcription in S16 Pmp22-F2sN cells - Primary screen; S16 Pmp22-F2sN Schwann cells, FLuc/NLuc coincidence luminescence, 24 h; Potency, µM (doses to about 57.5 µM), for the others: at the highest dose activity change, negative = inhibition, hits mostly inhibitors; 43,000 tested, 2% active; AID 1508649, 2021; active means clear falling dose curves in both reporters; inconclusive means both reporters move, but less clearly or upward; inactive means either reporter flat; the % is the NLuc reporter signal; further: potency means the concentration at half of the fitted maximal effect; on the % scale 0 is the no-effect control and ±100 the full control effect
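Reporter cells (S16 Pmp22-F2sN, 500–1,000 per well) exposed to compounds for 24 h, 37C, 5% CO2; lysis with FLuc read after 10 min, then Stop&Glo and NLuc read after 10 min.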
SKOV3 invasion = Primary qHTS assay for Inhibitors of ovarian cancer metastasis using an organotypic tumor microenvironment (TME) model | SKOV3ip1-GFP adhesion/invasion on 3D omental model, fluorescence | Potency, µM (highest dose often 45.8 µM), for the others: at the highest dose activity change, negative = inhibition, hits mostly inhibitors | 46,000 tested, 0.1% active;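 further: potency means the concentration at half of the fitted maximal effect; plate controls were DMSO wells for no effect and tomatine positive control wells for full effect; nearly all actives have a fitted effect of over 65% in size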
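qHTS, 4-pt dose (0.36-46 umol/L); SKOV3ip1-GFP, 1,200 cells/well, no FBS; primary omental fibroblast/mesothelial co-culture 48 h pre-grown; 2 h RT + 16 h 37 C; PBS wash, 4% PFA; GFP count 488/509 nm.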
S16 F2sN tox = Cell viability qHTS assay in S16 Pmp22-F2sN cells. S16 Pmp22-F2sN Schwann cells (luciferase reporters placed in the Pmp22 gene) viability, CellTiter-Glo, 24 h. Potency, µM (titrated, usually from 57.5 µM), for the others: at the highest dose activity change, negative = cytotoxicity, actives largely listed as cytotoxic. 43,000 tested, 0.48% active; further: potency means the concentration at half of the fitted maximal effect; on the % scale 0 is the no-effect control and ±100 the full control effect; nearly all actives have a fitted effect of over 65% in size
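Luminescence from CellTiter-Glo, read by CCD camera after a 15 min room-temperature incubation, served as the viability signal. Reporter Schwann cells (S16 Pmp22-F2sN) had been treated with pin-transferred compounds for 24 h at 37C.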
mTORC1 inh = Acumen qHTS Assay for Inhibitors of the mTORC1 Signaling Pathway in MEF (Tsc2-/-, p53-/-) Cells: Sytravon | AID 493208, 2011 | Potency, µM (series often up to 38.3 µM), for the others: at the highest dose activity change, negative = inhibition, most hits filed as inhibitors | Tsc2-/- p53-/- MEF, phospho-rpS6 immunofluorescence/PI, 24 h | 44,000 tested, 0.78% active;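 further: potency means the concentration at half of the fitted maximal effect; plate controls were DMSO for no effect and rapamycin for full effect; nearly all actives have a fitted effect of over 50% in size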
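Cell-based qHTS: Tsc2-/- p53-/- MEF, 24 h cpd, 37 °C; fix/perm, anti-phospho-S6 Alexa-488 + PI; Acumen 488 nm scan; pS6/PI ratio, % positive cells; rapamycin 7.5 nM = inhibition ref; PI count = viability.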
p53null 39C kill = qHTS Screen for Compounds that Selectively Target Cancer Cells with p53 Mutations: Cytotoxicity of p53 Null Cells at the Nonpermissive Temperature. Potency, µM (highest dose often 46.1 µM), for the others: top-dose activity, negative = cell killing, usual class: cytotoxic. H1299 p53-null (neo) cells, 39C, ATPlite viability, 24 h. 55,000 tested, 0.97% active;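 further: potency means the concentration at half of the fitted maximal effect; 0% = DMSO only and -100% = full killing by 100 µM tamoxifen; nearly all actives have a fitted effect of over 50% in size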
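Cells seeded at 600/well, 37C overnight. Compound added (up to 46 uM), plates shifted to 39C for 24 hr. ATPlite added, luminescence read after 20 min at room temperature.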
p53null 32C kill = qHTS Screen for Compounds that Selectively Target Cancer Cells with p53 Mutations: Cytotoxicity of p53 Null Cells at the Permissive Temperature | Potency, µM (titrated, usually from 46.1 µM), without a hit: at the top dose activity change, negative = cytotoxicity, most hits filed as cytotoxic | 55,000 tested, 0.62% active | H1299-neo p53 null cells, ATP luminescence, 24 h, 32C;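 further: potency means the concentration at half of the fitted maximal effect; 0% = DMSO only and -100% = full killing by 100 µM tamoxifen; nearly all actives have a fitted effect of over 55% in size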
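H1299-neo, 600 cells/well; overnight 37C; cpd up to 46 uM, 24 h at 32C; ATPlite luminescence after 20 min RT; normalized to DMSO (0%) and tamoxifen 100 uM (100% kill); Hill-fit AC50.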
NLuc saturating = Biochemical NLuc saturation counterscreen for small molecule modulators of PMP22 gene expression - Nano-Glo assay; Secreted NLuc enzyme (filtered S16 cell medium), Nano-Glo luminescence; AID 1508638, 2021; Potency, µM (doses to about 57.5 µM), for the others: top-dose activity change, negative = inhibition, most hits filed as inhibitors; 690 tested, 4% active; shares compounds with PMP22 txn; further: potency means the concentration at half of the fitted maximal effect; on the % scale 0 is the no-effect control and ±100 the full control effect
NLuc Km ctr = Biochemical coelenterazine-based NLuc counterscreen for small molecule modulators of PMP22 gene expression - Km assay | shares compounds with PMP22 txn | secreted NLuc enzyme, coelenterazine luminescence, Km conditions | Potency, µM (titrated, usually from 57.5 µM), inactives show top-dose activity change, negative = inhibition, most hits filed as inhibitors | 690 tested, 5% active; further: potency means the concentration at half of the fitted maximal effect; on the % scale 0 is the no-effect control and ±100 the full control effect
FLuc ctr PMP22 = Biochemical FLuc counterscreen for small molecule modulators of PMP22 gene expression; shares compounds with PMP22 txn; purified P. pyralis FLuc, luminescence, 10 min; Potency, µM (doses to about 57.5 µM), for inactives: top-dose activity, negative = inhibition, hits mostly inhibitors; 690 tested, under 10 active; AID 1508640, 2021; further: % of control where 0% means no effect
Target sequence (P08659 whole entry, looked up): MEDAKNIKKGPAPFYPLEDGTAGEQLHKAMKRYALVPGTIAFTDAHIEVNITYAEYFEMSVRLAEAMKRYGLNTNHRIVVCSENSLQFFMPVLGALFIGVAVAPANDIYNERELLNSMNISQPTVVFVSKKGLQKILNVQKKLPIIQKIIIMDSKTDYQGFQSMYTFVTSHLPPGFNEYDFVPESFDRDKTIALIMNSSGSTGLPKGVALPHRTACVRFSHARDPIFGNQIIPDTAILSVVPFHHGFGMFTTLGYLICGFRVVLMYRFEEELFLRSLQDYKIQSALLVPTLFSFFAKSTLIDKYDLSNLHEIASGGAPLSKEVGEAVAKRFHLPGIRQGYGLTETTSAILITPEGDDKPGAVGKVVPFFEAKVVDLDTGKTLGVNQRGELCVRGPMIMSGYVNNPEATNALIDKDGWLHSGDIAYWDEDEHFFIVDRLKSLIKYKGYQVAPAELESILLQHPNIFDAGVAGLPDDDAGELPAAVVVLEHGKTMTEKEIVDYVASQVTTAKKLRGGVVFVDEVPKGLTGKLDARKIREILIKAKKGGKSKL
S16 F2sN tox cnf = Cell viability qHTS assay in S16 Pmp22-F2sN cells - Confirmatory screen | shares compounds with PMP22 txn | S16 Schwann cells viability, CellTiter-Glo ATP luminescence, 24 h | Potency, µM (highest dose often 57.5 µM), for the others: at the top dose activity change, negative = viability loss, usual class: cytotoxic | 690 tested, 7% active | AID 1508641, 2021; further: potency means the concentration at half of the fitted maximal effect; on the % scale 0 is the no-effect control and ±100 the full control effect
PMP22 txn conf = Cell-based coincidence reporter assay to measure PMP22 gene transcription in S16 Pmp22-F2sN cells - Confirmatory screen. shares compounds with PMP22 txn. S16 Schwann cells Pmp22-F2sN, dual luciferase, 24 h. Potency, µM (top dose mostly 57.5 µM), without a hit: top-dose activity change, negative = inhibition, most hits filed as inhibitors. 690 tested, 22% active; active means clear falling dose curves in both reporters; inconclusive means both reporters move, but less clearly or upward; inactive means either reporter flat; the % is the FLuc reporter signal; further: potency means the concentration at half of the fitted maximal effect
PMP22 HiBiT cnf = Cell-based HiBiT reporter assay to measure PMP22 protein expression in S16 Pmp22-HiBiT cells - Confirmatory screen | shares compounds with PMP22 txn | S16 Schwann cells Pmp22-HiBiT, luminescence, 48 h | Potency, µM (highest dose often 27.9 µM), inactives show at the highest dose activity change, negative = inhibition, hits mostly inhibitors | 95 tested, under 10 active | AID 1508647, 2021
Target sequence (P25094 whole entry, looked up): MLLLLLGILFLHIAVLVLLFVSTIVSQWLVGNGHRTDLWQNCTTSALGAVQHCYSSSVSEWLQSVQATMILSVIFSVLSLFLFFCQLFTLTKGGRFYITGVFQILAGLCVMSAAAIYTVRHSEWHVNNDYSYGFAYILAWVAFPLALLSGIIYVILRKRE
Starred values were filed as active, the others as inactive; i = inactive; ? = inconclusive; nt = no result shown. Sampled rows, rich in hits. Any-hit rate of the full collection: about 3%. Unless noted, the call rests on the fitted dose curve; in most records, active means well fitted curve in the direction sought with a large enough effect; inconclusive means small, poorly fitted or top-dose-only effect, or another doubt; inactive means no such curve, though single readings can be large; an effect the other way counts as inactive or inconclusive.

SMILES	PMP22 txn	SKOV3 invasion	S16 F2sN tox	mTORC1 inh	p53null 39C kill	p53null 32C kill	NLuc saturating	NLuc Km ctr	FLuc ctr PMP22	S16 F2sN tox cnf	PMP22 txn conf	others
CC(C)CCn1c(/C=C/c2ccccc2)nc2ccccc21	?	-2%	-11%	-20%	?	?	nt	nt	nt	nt	nt
CCOC(=O)c1cc2c(=O)n3ccccc3nc2n(Cc2ccco2)c1=NC(=O)c1cc(C)cc(C)c1	5.6µM*	3%	?	-3%	?	?	?	?	2%	?	4.6µM*	PMP22 HiBiT cnf=?
Cc1ccc(-c2cnc(C3CC3)o2)cc1S(=O)(=O)Nc1cccc(C#N)c1	?	-22%	?	0%	4%	-15%	nt	nt	nt	nt	nt
COc1cccc(N2CCN(C(=O)c3ccc(CS(=O)c4cccc(Cl)c4)o3)CC2)c1 (centres undefined)	5µM*	i	-14%	?	-20%	-3%	?	?	1%	-8%	?
CN(C)CCOc1ccc(-c2nc(-c3ccc4c(c3)CCC4=NO)c(-c3ccncc3)[nH]2)cc1	nt	-4%	nt	nt	nt	nt	nt	nt	nt	nt	nt
Cc1cccc(-c2c3c(=O)n(C)c(=O)n(C)c3c3c(C)nc4ccccc4n23)c1	13µM*	8%	-25%	-12%	3%	7%	-7%	-15%	2%	4%	-53%
O=C(Nc1cc(Cl)cc2c1[nH]c1cnccc12)c1cccnc1	nt	-1%	nt	nt	nt	nt	nt	nt	nt	nt	nt
CNC(=O)c1ccc2cc(C3(O)CCn4cncc43)ccc2c1 (centres undefined)	nt	6%	nt	nt	nt	nt	nt	nt	nt	nt	nt
COC(=O)c1ccc(NC(=O)CN2CCN(c3ccc(Cl)cc3)CC2)cc1	9%	3%	3%	0%	-8%	-3%	nt	nt	nt	nt	nt
Cc1cccc(NC(=O)c2sc3nc4c(cc3c2N)CCCCCC4)c1C	?	-10%	17%	?	?	-3%	-7%	-2%	-7%	0%	-40%
CCc1ccc(CNC(=O)c2nn(-c3ccc(C)cc3)c(=O)c3c2c2ccccc2n3C)cc1	2.8µM*	-24%	0%	-1%	-9%	4%	-5%	2%	1%	?	?
O=C(O)CCCCC(CCSCc1ccccc1)SCc1ccccc1 (centres undefined)	nt	10%	nt	nt	nt	nt	nt	nt	nt	nt	nt
CCCSc1ncc(Cl)c(C(=O)Nc2sc3c(c2C(=O)NCC)CCCC3)n1	5.1µM*	-14%	14%	2%	0%	1%	-13%	-2%	1%	-19%	?
CCN(CCO)CCCOc1ccc2c(Nc3cc(CC(=O)Nc4cccc(F)c4)[nH]n3)ncnc2c1	nt	7%	nt	nt	nt	nt	nt	nt	nt	nt	nt
CC(=O)c1ccc(N2CCN(S(=O)(=O)c3cc(-c4onc(C)c4C)ccc3C)CC2)cc1	10µM*	-9%	-15%	-14%	-19%	-10%	?	?	-1%	-9%	-18%
Clc1ccc(-c2noc3ncnc(N4CCCCC4)c23)cc1	12µM*	-3%	-21%	-24%	-4%	4%	-7%	5%	-5%	-7%	-38%
COCc1cc(C)nc2sc(C(=O)Nc3ccc(C(C)=O)cc3)c(N)c12	?	3%	0%	-9%	-10%	-6%	nt	nt	nt	nt	nt
CC(=O)O[C@]1(C(C)=O)CC[C@H]2[C@@H]3C=C(Cl)C4=CC(=O)[C@@H]5C[C@H]5[C@]4(C)[C@@H]3CC[C@@]21C	nt	-21%	nt	nt	nt	nt	nt	nt	nt	nt	nt
O=C(Cn1cc(C(=O)c2ccco2)c2ccccc21)Nc1ccccc1C(F)(F)F	12µM*	0%	-13%	-19%	-24%	-27%	-4%	3%	5%	16%	3%
CCN(CC)c1ccc(NC(=O)CSc2nc(-c3cccs3)cc(C(F)(F)F)n2)cc1	?	-9%	0%	-14%	-23%	10%	nt	nt	nt	nt	nt
